Consider 29 molecules from PubChem BioAssay (NCATS).

Structures are written as SMILES. Values joined by “and” are separate entries in the source; they are usually repeats but may differ in a detail not shown here. Equal values may be shown once. Records with an inconclusive call do not appear. Values without a mark were called inactive. Active and inactive are the calls of the source. Unless noted, calls come from the whole dose curve; as a rule, active = well fitted curve in the direction sought with a large enough effect; inconclusive = small, poorly fitted or top-dose-only effect, or another doubt; inactive = no such curve, though single readings can be large; an effect the other way counts as inactive or inconclusive.

Test [1] has as its target Cellular tumor antigen p53 (Homo sapiens) (UniProt P04637). Nature of the test: Primary qHTS for small molecule compounds that upregulate eGFP-tagged delta133p53alpha (in N-terminal) cells. (AID 2060322).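 For activation: cells pre-induced with doxycycline then dosed without doxycycline; 0% = DMSO vehicle and 100% = reference activator.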 Note: nearly all actives have a fitted effect of over 75% in size. Note: potency is the fitted concentration of half-maximal effect. To be noted: NCI-H358 eGFP-delta133p53alpha fluorescence, 24 h; activation: stronger effect = higher value. An outline of the steps:
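NCI-H358 cells pre-induced 24 h with 10 ng/ml doxycycline for eGFP-delta133p53alpha, plated dox-free and exposed 24 h at 37C to titrated compounds. Fixed, Hoechst-stained; gated GFP peak intensity by laser scanning cytometry, normalized to DMSO (0%) and 57.5 uM 5-azacytidine (100%).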
For orientation: In qHTS, concentration-response curves come from the screen itself.

The target in test [2] is Aldehyde dehydrogenase, mitochondrial (Homo sapiens) (UniProt P05091). Nature of the test: qHTS for Inhibitors of the Aldehyde Dehydrogenase Family (ALDH2) Validation screens (AID 2061302; active = well fitted inhibition curve with a large enough effect; title and protocol of this record describe different tests; note: potency is the fitted concentration of half-maximal effect). Conditions: ALDH inhibition qHTS; series mostly up to 42.6 µM.
The target in test [3] is Retinaldehyde dehydrogenase 3 (Homo sapiens) (UniProt P47895). Nature of the test: qHTS for Inhibitors of the Aldehyde Dehydrogenase Family (ALDH1A3) Validation screen (AID 2061312). Note: % is set by controls: 0 for no effect and ±100 for the full control effect; nearly all actives have a fitted effect of over 45% in size. Conditions: ALDH1A3 enzyme inhibition qHTS validation, fluorescence; series mostly up to 42.4 µM.
Test [4] has as its target Aldehyde dehydrogenase, mitochondrial (Homo sapiens) (UniProt P05091). Nature of the test: qHTS for Inhibitors of the Aldehyde Dehydrogenase Family (ALDH2) Confirmatory screens (AID 2061303; active = well fitted inhibition curve with a large enough effect; title and protocol of this record describe different tests; note: nearly all actives have a fitted effect of over 45% in size; note: potency is the fitted concentration of half-maximal effect). Conditions: ALDH inhibition qHTS; series mostly up to 45.4 µM.
The target of test [5] is Aldehyde dehydrogenase 1A1 (Homo sapiens) (UniProt P00352). Nature of the test: qHTS for Inhibitors of the Aldehyde Dehydrogenase Family (ALDH1A1) Confirmatory screens (AID 2061316). Note: potency is the fitted concentration of half-maximal effect; nearly all actives have a fitted effect of over 65% in size. To be noted: ALDH inhibition qHTS; series mostly up to 47.3 µM.
The target of test [6] is Aldehyde dehydrogenase, mitochondrial (Homo sapiens) (UniProt P05091). Nature of the test: qHTS for Inhibitors of the Aldehyde Dehydrogenase Family (ALDH2) Primary screen (AID 2061308).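 Note: plate controls were vehicle for no effect and reference inhibitor for full effect; nearly all actives have a fitted effect of over 55% in size.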 To be noted: ALDH2 enzyme inhibition qHTS, 1536-well; series mostly up to 56 µM.
The target of test [7] is Retinaldehyde dehydrogenase 3 (Homo sapiens) (UniProt P47895). Nature of the test: qHTS for Inhibitors of the Aldehyde Dehydrogenase Family (ALDH1A3) Primary screen (AID 2061315).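 Note: plate controls were DMSO vehicle for no effect and reference inhibitor for full effect.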 Conditions: ALDH inhibition qHTS; series mostly up to 56 µM.
For test [8], the target named is Cellular tumor antigen p53 (Homo sapiens) (UniProt P04637). Nature of the test: Primary qHTS for small molecule compounds that upregulate eGFP-tagged delta133p53alpha (in C-terminal) cells. (AID 2060324).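 Note: 0% = DMSO wells and 100% = 57.5 µM 5-azacytidine.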 Conditions: NCI-H358 delta133p53alpha-eGFP (C-terminal tag), GFP fluorescence imaging, 24 h; series mostly up to 57.5 µM. An outline of the steps: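 Doxycycline (100 ng/ml, 24 h) first induced the eGFP fusion in NCI-H358 C-terminal-tag cells. Washed-out cells then received titrated compounds for 24 h at 37 °C before paraformaldehyde fixation, Hoechst staining and cytometric GFP quantification.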
Sequence of Cellular tumor antigen p53 (Homo sapiens) (P04637 whole entry, looked up, the tested form may be a part): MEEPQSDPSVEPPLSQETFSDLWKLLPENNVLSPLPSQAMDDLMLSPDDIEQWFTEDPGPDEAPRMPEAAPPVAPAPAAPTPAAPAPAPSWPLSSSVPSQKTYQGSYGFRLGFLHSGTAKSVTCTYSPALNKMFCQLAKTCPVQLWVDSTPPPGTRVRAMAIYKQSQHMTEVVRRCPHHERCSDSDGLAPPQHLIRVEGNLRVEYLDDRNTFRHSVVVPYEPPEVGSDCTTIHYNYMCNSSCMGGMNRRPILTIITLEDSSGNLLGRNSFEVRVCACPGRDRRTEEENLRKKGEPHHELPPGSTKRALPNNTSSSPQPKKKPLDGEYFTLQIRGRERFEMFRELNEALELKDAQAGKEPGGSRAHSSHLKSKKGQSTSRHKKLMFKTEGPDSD

Test [9] is described as follows: qHTS for Inhibitors of the Aldehyde Dehydrogenase Family (ALDH1A2, ALDH1A3, ALDH2, ALDH3A1) (AID 2061307). Note: % is set by controls: 0 for no effect and ±100 for the full control effect; nearly all actives have a fitted effect of over 50% in size. Conditions: ALDH inhibition qHTS; series mostly up to 50.3 µM.
Test [10] concerns the target Retinaldehyde dehydrogenase 3 (Homo sapiens) (UniProt P47895). Nature of the test: qHTS for Inhibitors of the Aldehyde Dehydrogenase Family (ALDH1A3) Confirmatory screens (AID 2061311). Note: nearly all actives have a fitted effect of over 60% in size. Note: potency is the fitted concentration of half-maximal effect. To be noted: ALDH inhibition qHTS; series mostly up to 46 µM.
In test [11] the target is Retinal dehydrogenase 2 (Homo sapiens) (UniProt O94788). Nature of the test: qHTS for Inhibitors of the Aldehyde Dehydrogenase Family (ALDH1A2) Confirmation screens (AID 2061314). Note: % is set by controls: 0 for no effect and ±100 for the full control effect; nearly all actives have a fitted effect of over 65% in size. To be noted: ALDH1A2 enzyme inhibition qHTS confirmation; series mostly up to 45.9 µM.

For `COC(=O)N1CCN(C(=O)Cc2ccc(Cl)c(Cl)c2)C(CN2CCCC2)C1` (stereo unspecified), the activation in [1] is 5.56%. Moreover, the Potency result in test [2] and in test [3] was “inactive” throughout.
With `CCCN(CCC)C1CCc2ccc(O)cc2C1` (stereo unspecified), the activation in [1] is -10.8%. The Potency entry in test [2] and in [3] was “inactive” each time.
On to `C#CCN[C@H](C)Cc1ccccc1`, for which the activation in [1] was 4.01%. Besides, the Potency result in [2] is “inactive”.
`C[N+](C)(C)CC#CCOC(=O)Nc1cccc(Cl)c1`: in test [1], the activation was 13.3%. Further, the Potency in test [2] was 10 µM (active); in test [4] it was 10.1 µM (active); in test [5], 22.5 µM (active).
With `CN[C@@H]1C[C@@H](c2ccc(Cl)c(Cl)c2)c2ccccc21`, the activation in [1] was -33.4%. Besides, the Potency result in [2] and in test [3] was “inactive” in each case.
As to `CCCN1CCc2cc(O)cc3c2[C@H]1Cc1ccc(O)c(O)c1-3`, the activation in test [1] is 23.3%. For the same molecule, in test [2], the Potency result was “inactive”.
As to `Oc1ccc2c3c1O[C@H]1c4oc5ccccc5c4C[C@@]4(O)C(C2)N(CC2CC2)CCC314` (stereo partly specified), the activation in test [1] was -83.6%. Further, the Potency entry in test [2] and in test [3] was “inactive” each time.
`COc1ccc2c(c1O)-c1cccc3c1[C@@H](C2)N(C)CC3`: in [1], the activation was -2.98%. The Potency result in test [2] was “inactive”.
`S=C(NC1CCCCC1)N1CCC(c2cnc[nH]2)CC1`: the activation in [1] is 5.67% and -16.8%. Also, the Potency result in test [2], in test [6], in test [3] and in test [7] was “inactive” each time.
With `CCS(=O)(=O)Nc1cccc(C(=C2CCCCC2)c2cnc[nH]2)c1`, the activation in [1] is -47%. Also, the Potency result in test [2] and in test [3] was “inactive” throughout.
With `CC(C)(C)c1cc(C=C(C#N)C#N)cc(C(C)(C)C)c1O`, the activation in test [1] was 6.66%. The Potency entry in [2] and in [3] was “inactive” throughout.
Turning to `CNCCc1ccc(O)c(O)c1`, the activation in test [1] was -26.5%. Moreover, the Potency entry in test [2] is “inactive”.
`CCCN(CCC)CCc1ccc(O)c(O)c1`: the activation in test [1] is -0.248%. Further, the Potency result in test [2] and in [3] was “inactive” each time.
Take `c1ccc2c(N3CCNCC3)cccc2c1`: the activation in test [1] is -14.7%. In addition, the Potency result in test [2] is “inactive”.
In the case of `C[N+](C)(C)CC#CCN1CCCC1=O`, in [1], the activation was -31.7%. For the same molecule, the Potency result in [8] and in [3] was “inactive” in each case.
Regarding `Cc1o[nH]c(=O)c1CC(N)C(=O)O` (stereo unspecified), the activation in [1] is 16.8%. Moreover, the Potency result in test [2] is “inactive”.
Consider `CCn1cnc2c(Nc3cccc(Cl)c3)nc(N[C@@H]3CCCC[C@@H]3N)nc21`, for which the Potency in test [1] was 6.01 µM (active). Moreover, the Potency result in test [2] was “inactive”.
Take `CC(C)(C)c1o[nH]c(=O)c1CC(N)C(=O)O` (stereo unspecified): the activation in [1] is -13.9%. The Potency result in test [2] and in [3] was “inactive” throughout.
Turning to `CCN1C[C@@]2(COC)C3[C@@H](OC)C4[C@@H]1C3([C@@H]1C[C@]3(O)[C@H](OC(=O)c5ccccc5)[C@@H]1[C@]4(OC(C)=O)[C@@H](O)[C@@H]3OC)[C@H](OC)C[C@H]2O`, the activation in [1] is -12.5%. Moreover, the Potency result in test [2] and in test [3] was “inactive” throughout.
In the case of `NCCc1c[nH]c2ccccc12`, the activation in test [1] is -5.39%. Also, the Potency entry in [2] and in [3] was “inactive” in each case.
Turning to `NC(=O)c1ccc(OCC(O)CN2CC=C(c3ccc(F)cc3)CC2)cc1` (stereo unspecified), in test [1], the activation is 5.52%. The Potency result in [2] was “inactive”.
In the case of `NC1CCc2cc(O)c(O)cc2C1` (stereo unspecified), in [1], the activation is -13%. In addition, the Potency entry in test [2], in test [9] and in [11] was “inactive” in each case. In addition, the Potency in test [10] is 11.3 µM (active).
As to `O=C(O)Cc1cnc[nH]1`, in test [1], the activation is -6.89%. The Potency entry in test [2] was “inactive”.
On to `OC1CCCCC1N1CCC(c2ccccc2)CC1` (stereo unspecified), for which the activation in test [1] is -21.4%. Also, the Potency result in test [2] and in test [3] was “inactive” in each case.
In the case of `[Cl-].[Cl][Pt].[NH2-].[NH2-].c1ccncc1`, the activation in test [1] is -12%. For the same molecule, in test [2], the Potency result was “inactive”.
`c1ccc2cc(CC3=NCCN3)ccc2c1`: in test [1], the activation was -13.6%. Further, the Potency entry in test [2] and in test [3] was “inactive” throughout.
For `CC1(C(=O)O)C2CCC(O2)C1(C)C(=O)O` (stereo unspecified), the activation in [1] is -33.6%. Besides, the Potency result in test [2] and in test [3] was “inactive” throughout.
Take `Cc1cc(C(=O)CN2CCCC2)c(C)n1-c1ccc(F)cc1`: the activation in [1] was 10% and -5.25%. In addition, the Potency result in test [4], in test [9], in test [6], in test [10], in [3] and in test [7] was “inactive” throughout.
On to `CC(=O)[C@H]1CC[C@H]2[C@@H]3CC[C@H]4C[C@H](O)CC[C@]4(C)[C@H]3C(=O)C[C@]12C`, for which the activation in test [1] was -36.8% and -33%. Moreover, the Potency entry in test [2] and in test [3] was “inactive” each time.
